Structures are written as SMILES. Active and inactive are the calls of the source. Rule for the calls: active = hit-call score of the fitted dose curve at least 0.9, where 1 is the maximum; inactive = score below 0.9.

Sequence of Hypoxia-inducible factor 1-alpha (Homo sapiens) (Q16665 whole entry, looked up): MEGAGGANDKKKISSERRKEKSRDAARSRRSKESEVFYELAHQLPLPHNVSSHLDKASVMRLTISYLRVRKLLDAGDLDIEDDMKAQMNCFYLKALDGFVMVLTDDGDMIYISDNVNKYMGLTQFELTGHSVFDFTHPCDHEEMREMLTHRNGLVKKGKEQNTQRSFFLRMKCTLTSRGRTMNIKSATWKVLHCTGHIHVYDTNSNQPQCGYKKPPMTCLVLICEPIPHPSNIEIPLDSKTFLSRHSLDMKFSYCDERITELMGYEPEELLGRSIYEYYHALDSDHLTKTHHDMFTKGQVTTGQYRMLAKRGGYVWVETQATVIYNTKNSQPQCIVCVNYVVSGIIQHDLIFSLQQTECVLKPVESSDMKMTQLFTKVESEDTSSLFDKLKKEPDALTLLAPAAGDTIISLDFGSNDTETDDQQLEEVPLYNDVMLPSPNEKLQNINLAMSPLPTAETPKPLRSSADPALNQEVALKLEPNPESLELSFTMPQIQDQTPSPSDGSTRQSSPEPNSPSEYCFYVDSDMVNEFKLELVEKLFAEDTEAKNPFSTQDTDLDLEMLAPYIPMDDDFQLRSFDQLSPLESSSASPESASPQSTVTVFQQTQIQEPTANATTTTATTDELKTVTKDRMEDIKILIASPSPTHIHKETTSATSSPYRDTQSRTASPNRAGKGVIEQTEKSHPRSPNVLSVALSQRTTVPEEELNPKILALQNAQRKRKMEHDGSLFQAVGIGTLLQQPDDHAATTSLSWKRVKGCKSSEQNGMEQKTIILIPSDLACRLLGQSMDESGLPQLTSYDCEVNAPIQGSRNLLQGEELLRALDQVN

The target in the test is Hypoxia-inducible factor 1-alpha (Homo sapiens) (UniProt Q16665). Description: ATG_HIF1a_CIS: Attagene CIS-FACTORIAL HepG2 Assay for human Hypoxia Inducible Factor 1 (HIF1A) (AID 2282951). The note with it: HepG2 Attagene cis-factorial HIF1a reporter transcription; actives raise or lower the signal. Here is the method:
ATG_CIS is a cell-based, multiplexed-readout assay that uses HepG2, a human liver cell line, with measurements taken at 24 hours after chemical dosing in a 24-well plate.ATG_HIF1a_CIS is one of 52 assay component(s) measured or calculated from the ATG_CIS assay. It is designed to make measurements of mRNA induction, a form of inducible reporter, as detected with fluorescence intensity signals by Reverse transcription polymerase chain reaction (RT-PCR) and Capillary electrophoresis technology.Data from the assay component ATG_HIF1a_CIS was analyzed into 1 assay endpoint. This assay endpoint, ATG_HIF1a_CIS, was analyzed with bidirectional fitting relative to DMSO as the negative control and baseline of activity. Using a type of inducible reporter, measures of mRNA for gain or loss-of-signal activity can be used to understand the reporter gene at the transcription factor-level as they relate to the gene HIF1A. Furthermore, this assay endpoint can be referred to as a primary readout, because this assay has produced multiple assay endpoints where this one serves a reporter gene function. To generalize the intended target to other relatable targets, this assay endpoint is annotated to the dna binding intended target family, where the subfamily is basic helix-loop-helix protein.
Human liver HepG2 cells are transiently transfected with multiple reporter transcription units (MRTUs) in 6-well plates using FuGene 6 reagent (Roche; 3 ml FuGene/1 mg DNA). The MRTU constructs are regulated by a cis-regulating element (promoter). […] A major difference between the CIS and TRANS system is that in CIS activities of endogenous TFs are measured, whereas the TRANS assay evaluates changes in activities of exogenous, chimeric NR-Gal4 proteins. […] At the end of 24 hour incubation, total RNA was isolated using TriZol reagent (Invitrogen). The isolated RNA is then reverse-transcribed using oligo(dT) primer and Mo-MLV reverse transcriptase (Invitrogen) with DNAse I (Ambion) treatment for 30 min. The one-tenth of the produced cDNA was amplified by PCR using Taq DNA polymerase (Invitrogen) and two reporter sequence-specific primers. The PCR products were fluorescently labeled by primer extension with 6-arboxyfluorescein (6-FAM) 5'-labeled reporter sequence-specific primer (2 min at 95 C, 20 s at 68 C and 10 min at 72 C) and these products were digested with 5U of HpaI (New England Biolabs) for 2h at 37 C. The fragments were purified using Qiaquick PCR columns (Qiagen), analyzed on an ABI 3130xL genetic analyzer (Applied Biosystems) with peak positions identified by using a set of X-rhodamine (ROX)-labeled MapMarker1000 molecular weight standards (BioVentures). The raw capillary electrophoresis data was processed using Attagraph software (Attagene).
Regarding `CCOC(=O)N(C)N=O`, the compound was called inactive.
With `O=S(=O)(O)O`, the outcome was inactive.
Regarding `O=CNC(N1CCN(C(NC=O)C(Cl)(Cl)Cl)CC1)C(Cl)(Cl)Cl` (stereo not given), the outcome was inactive.
As for `Clc1ccc(-c2ccccc2)cc1`, the call was inactive.
For the compound `COC(=O)c1ccccc1S(=O)(=O)NC(=O)Nc1nc(C)cc(C)n1`, the result was inactive.
Turning to `Nc1ccc(Cl)c(Cl)c1`, the call was inactive.
Turning to `[CH3][Sn]([Cl])([Cl])[Cl]`, the compound was called inactive.
As for `CCCCCCCCCCCC#N`, the result was inactive.
Consider `ClC1=C(Cl)[C@]2(Cl)[C@@H]3[C@@H](Cl)[C@H](Cl)C[C@@H]3[C@@]1(Cl)C2(Cl)Cl`, for which the concentration at half-maximal activity (AC50) was 36.6 µM (active).
For `O=[N+]([O-])c1cc([N+](=O)[O-])c2ccccc2c1`, the result was inactive.
Turning to `O=C(O)C(Br)Br`, the result was inactive.
Consider `Cc1ccc(C)c2ccccc12`, for which the call was inactive.
For `CCCCCc1cc(O)cc(O)c1`, the half-maximal activity concentration (AC50) is 100 µM (active).
On to `O=C(O)CCCc1ccc(N(CCCl)CCCl)cc1`, for which the outcome was inactive.
`CCOP(O)OCC`: the compound was classed as inactive.
Regarding `N#CCCCl`, the outcome was inactive.
As for `CC(C)C(=O)Cl`, the outcome was inactive.
The same measure, in the same setting: the result for `C[N+](C)=CCl` reads “inactive”.
`Nc1ccccc1C(=O)Oc1ccc2ccccc2c1`: the outcome was inactive.
In the case of `CC(C)(C)C(O)C(Oc1ccc(-c2ccccc2)cc1)n1cncn1` (stereo not given), the result was inactive.
Turning to `C=CCc1ccc(OC(=O)Cc2ccccc2)c(OC)c1`, the outcome was inactive.
The same measure, in the same setting: the result for `C=Cc1cccc(CCl)c1` reads “inactive”; that for `C=CC(=O)OC`, “inactive”; that for `CC1CCC(=O)O1` (stereo not given), “inactive”.
Still for that read-out and setting: the result for `Nc1cc(Cl)cc(Cl)c1` reads “inactive”.
As for `CCOP(=O)(OCC)Oc1ccc([N+](=O)[O-])cc1`, the compound was classed as inactive.
For the compound `O=[N+]([O-])c1ccc(Cl)cc1`, the result was inactive.
As to `CC(C)(c1cc(Cl)c(O)c(Cl)c1)c1cc(Cl)c(O)c(Cl)c1`, the outcome was inactive.
As for `C=CC(=O)OCCCCOC(=O)C=C`, the AC50 is 63.6 µM (active).
`N#Cc1cc(I)c(O)c(I)c1`: the outcome was inactive.
For `C[N+](=O)[O-]`, the compound was classed as inactive.
Take `CNC(=N[N+](=O)[O-])NCC1CCOC1` (stereo not given): the result was inactive.
As for `COc1ncc(F)c2nc(S(=O)(=O)Nc3c(F)cccc3F)nn12`, the compound was classed as inactive.
With `CCC1CCC(=O)O1` (stereo not given), the result was inactive.
Turning to `O=[N+]([O-])O`, the call was inactive.
Consider `[Cl-].[Cl-].[Cl-].[Yb+3]`, for which the outcome was inactive.
As to `C=CCN(CC=C)C(=O)C(Cl)Cl`, the compound was called inactive.
For the compound `CC1(C)[C@H](C(=O)O[C@H](C#N)c2cccc(Oc3ccccc3)c2)[C@@H]1C=C(Br)Br`, the result was inactive.
Turning to `O=C(O)COc1ccccc1`, the call was inactive.
As for `CCCCOC(=O)CCC(=O)OCCCC`, the compound was called inactive.

For orientation: AC50 means the concentration at which the activity in the assay is half-maximal.

These data come from PubChem BioAssay (EPA / NIEHS).
